Hit rate of the full screen: of about 13,000 compounds, about 3,200 (25%) showed an effect of 50% or more. The list shows a part of the results.
Test system: P. falciparum stage V gametocytes
Design: BacTiter-Glo ATP luminescence viability of purified stage V gametocytes in 384-well plates, per cent inhibition versus DMSO
Details: 48 h, 5 µM; inhibitor

| Structure (SMILES) | % Inhibition [%] |
| --- | --- |
| CC(C)Oc1cc2c(cc1NS(=O)(=O)c1ccc(-c3cccs3)cc1)CCN(C)CC2 [TCMDC-141486] | 15.65 |
| O=C(Nc1ccc(Oc2ccccc2)cc1)N1CCC(CN2CCC(c3c[nH]c4ccccc34)CC2)CC1 [TCMDC-140194] | 35.38 |
| O=C(NCCN1CCC(NC(=O)c2ccc(-c3ccccn3)s2)CC1)c1ccc(Cl)c(Cl)c1 [TCMDC-141947] | -22.55 |
| Cc1nc(C)c(CC(=O)Nc2cccc(-c3cccc(-c4nc5c(C)cccc5[nH]4)c3)c2)s1 [TCMDC-136997] | 6.613 |
| O=C(Nc1cccc(C(F)(F)F)c1)c1ccc(S(=O)(=O)NC2CCN(CC3CCCCC3)CC2)cc1 [TCMDC-132773] | 84.32 |
| COc1ccc2ccccc2c1CCCCN1CCN(CC(c2ccc(F)cc2)N2CCN(C(C)C)CC2)CC1 (stereo not drawn) [TCMDC-134847] | 46.9 |
| Cc1cc(CN2CC[C@H](NC(=O)c3ccc(Cl)c(Cl)c3)C2)ccc1OCCN1CCNCC1 [TCMDC-140280] | 58.57 |
| COc1ccc(Nc2nccc(N3CCC(NC(=O)Nc4cccc(C(C)=O)c4)C3)n2)cc1 (stereo not shown) [TCMDC-133610] | -16.63 |
| COc1cc(Cc2cnc(N)nc2N)ccc1OCc1ccc(F)c(F)c1 [TCMDC-138591] | 9.532 |
| COc1c(C2CCN(CCCCNC(=O)c3ccc(-c4ccc(C#N)cc4)cc3)CC2)cc(Cl)c2c1CCCC2 [TCMDC-135288] | -31.75 |
| CCOc1cc(C(=O)Nc2cccnc2)cc(Br)c1OCCC(C)C [TCMDC-123549] | 16.86 |
| Cc1cc(C)c2cc(CNCCCNc3nc4ccccc4[nH]3)[nH]c2c1 [TCMDC-140069] | 42.15 |
| Nc1nc(N)c2c(Oc3ccc(Cl)c(Cl)c3)cccc2n1 [TCMDC-137740] | -61.22 |
| CCOc1ccc(Nc2ccc3nonc3c2S(=O)(=O)Nc2ccc(OCC)cc2)cc1 [TCMDC-138325] | -11.05 |
| Cc1ccc(CN2CCN(CC(O)COc3ccc4c(c3)CCC4)CC2)cc1 (stereo not shown) [TCMDC-141429] | -18.62 |
| COc1ccccc1C(=O)Nc1ccc(Nc2nc(C)cc(N(C)C)n2)cc1 [TCMDC-124728] | -11.89 |
| CC(C)COc1ccc(Cl)cc1Cc1ccc(-c2nc3ccc(F)cc3[nH]2)o1 [TCMDC-136545] | 33.1 |
| N#Cc1cccc(NC(=O)Nc2ccc3c(c2)CN(Cc2c[nH]c4ncccc24)C3)c1 [TCMDC-141757] | 5.913 |
| COc1ccc(CCNCCCCCCNCCc2cccc([N+](=O)[O-])c2)cc1OC [TCMDC-131262] | 82.84 |
| CN(C)CCNCc1nc(-c2ccc3c(Nc4ccc(Oc5ccccc5)cc4)ccnc3c2)cs1 [TCMDC-138410] | 95.14 |
| COc1ccc(Cc2c(Cl)nc3nc(N)nc(N)c3c2C)cc1 [TCMDC-138055] | 17.08 |
| CCc1cn2c3c(cc(C(=O)N[C@@H](Cc4cccc(F)c4)[C@H](O)CNC4CCCCC4)cc13)N(C)S(=O)(=O)CC2 [TCMDC-135659] | 47.1 |
| O=C(Nc1ccc(OC2CCN(Cc3ccc(F)cc3)C2)cc1)c1cccs1 (stereo not drawn) [TCMDC-133753] | 15.26 |
| CN(CCCCNC(=O)c1cc2ccccc2[nH]1)C1CC2(CCN(C(=O)OC(C)(C)C)CC2)c2ccccc21 (stereo not shown) [TCMDC-132884] | 36.87 |
| Nc1ccnc2ccc(NC(=O)CCCCCc3ccccc3)cc12 [TCMDC-139070] | 2.045 |

| Structure (SMILES) | % Inhibition [%] |
| --- | --- |
| O=C(/C=C/c1ccc(Cl)c(Cl)c1)NCCCCCN1CCC(NC(=S)Nc2cccc(Cl)c2)CC1 [TCMDC-135899] | -1.091 |
| N#Cc1ccc(CN2CCCN(c3ccc(NC(=O)c4ccc(F)cc4)cc3)CC2)cc1 [TCMDC-134984] | -24.83 |
| CC(C)CCNC(=O)c1cc(C(=O)c2cc(F)ccc2O)cn(CCC(C)C)c1=O [TCMDC-124499] | 0.8137 |
| O=C(Nc1ccccc1)c1cnc[nH]1 [TCMDC-123941] | -10.44 |
| CS(=O)(=O)N1CC2(CCN(CCC(NC(=O)NCc3ccc(Cl)c(Cl)c3)c3ccc(Cl)c(Cl)c3)CC2)c2ccccc21 (stereo not drawn) [TCMDC-141769] | -4.824 |
| O=C(N[C@@H](CC1CCCCC1)C(=O)NCCc1ccc(Cl)c(Cl)c1)c1ccc(O)c(-c2ccc(Cl)c(Cl)c2)c1 [TCMDC-140874] | 30.89 |
| CN(C)Cc1cccc(-c2ccc(NC(=O)c3ccc4c(=O)n(CC5CCCO5)cnc4c3)cc2)c1 (stereo not shown) [TCMDC-132365] | 80.9 |
| COc1ccc(S(=O)(=O)NC2CCN(CCNC(=O)Nc3cc(C)nc4ccccc34)C2)cc1 (stereo not drawn) [TCMDC-136141] | -35.07 |
| O=C(NCCCCN1CCC(c2ccc3c(c2OCCO)CCCC3)CC1)c1sc(-c2ccc(C(F)(F)F)cc2)nc1CO [TCMDC-138776] | 39.12 |
| CCCNC(=O)C1CCN(C(c2ccccc2)c2ccc(Cl)c(Cl)c2)CC1 (stereo not shown) [TCMDC-135517] | -34.35 |
| Clc1ccc(-c2cc(-c3csc(NCCN4CCOCC4)n3)on2)c(Cl)c1 [TCMDC-140322] | 15.06 |
| COc1ccc(Cn2c(Nc3cccc(C(F)(F)F)c3)nc3cc(C(=O)NCCN4CCCC4)cnc32)cc1Cl [TCMDC-138555] | 60.89 |
| C=C[C@H]1CN2CC[C@H]1C[C@H]2[C@H](O)c1cc(-c2ccc(Cl)cc2)nc2ccc(OC)cc12 [TCMDC-139009] | 109.5 |
| CCOCc1cnc(C)nc1NCC(=O)c1c(C)[nH]c2cc(C)ccc12 [TCMDC-124067] | -5.397 |
| Cc1cc(CN2CCN(CCOC(c3ccccc3)c3ccccc3)CC2)ccc1O [TCMDC-135695] | -7.709 |
| COc1cccc(COCC(O)CN(CCc2ccccn2)C(=O)c2ccccc2F)c1 (stereo not shown) [TCMDC-141311] | 5.48 |
| COc1cc2nc(N3CCC(CNC(=O)c4ccc(-c5ccc(C(=O)N(C)C)cc5OCCN(C)C)cc4)CC3)nc(N)c2cc1OC [TCMDC-138760] | 100.1 |
| CC[C@H]1CN2CC[C@H]1C[C@H]2[C@H](O)c1ccnc2ccc(OC)cc12 [TCMDC-123485] | -3.295 |
| Cc1[nH]c(C)c(-c2ccc(Oc3cc(Cl)cc(Cl)c3)cc2)c(=O)c1Br [TCMDC-137392] | 48.81 |
| Nc1nccc2ccc(-c3ccc4nccn4c3)cc12 [TCMDC-133425] | 49.74 |
| COCCN(C)c1ccc(C(=O)Nc2ccccc2)cc1NS(=O)(=O)Cc1ccccc1 [TCMDC-134575] | 41.39 |
| O=C(O)C[C@H](NC(=O)CCCNC(=O)c1cccc(-c2ccc(Cl)c(Cl)c2)c1)C(=O)O [TCMDC-139508] | 11.45 |
| Cc1[nH]c(C)c(-c2ccc(CCc3ccc(F)cc3F)cc2)c(=O)c1Br [TCMDC-135461] | 65.46 |
| NCCNS(=O)(=O)c1ccc(-c2ccnc3[nH]c(-c4ccncc4)cc23)cc1 [TCMDC-133364] | 20.68 |
| O=[N+]([O-])c1ccc2ncnc(Nc3ccc(F)c(Cl)c3)c2c1 [TCMDC-123784] | 0.775 |

| Structure (SMILES) | % Inhibition [%] |
| --- | --- |
| COc1ccc(NC(=O)Nc2ccc(-c3ccc(-c4nc5ccccc5[nH]4)cc3)cc2)cc1 [TCMDC-133248] | -24.62 |
| CCN(CC)CCOc1ccc(N(Cc2ccc(C(C)(C)C)cc2)C(=O)c2ccc(Cc3ccccc3)cc2)cc1OC [TCMDC-140667] | 103.5 |
| CCOc1cc(-c2nnc3[nH]c(=O)n(C)c(=O)c3n2)ccc1OC(C)C [TCMDC-124558] | -22.82 |
| Cc1cc(N2CCN(C3CCCCC3)CC2)nc2cccc(O)c12 [TCMDC-124411] | 54.36 |
| CC(=O)N[C@H](C(=O)Nc1cccc(-c2ccc(-c3nc4cccc(C)c4[nH]3)s2)c1)C(C)C [TCMDC-136855] | 31.89 |
| Cc1cc(N)c2cc(NC(=O)c3cccc(C(=O)Nc4ccc5nc(C)cc(N)c5c4)c3)ccc2n1 [TCMDC-139410] | 73.19 |
| c1cc(CN2CCN(c3ccncc3)CC2)cc(-c2ccc(-c3nc4ccccc4[nH]3)cc2)c1 [TCMDC-132921] | 36.65 |
| CCc1cn2c3c(cc(C(=O)N[C@@H](Cc4ccccc4)[C@H](O)CNCC(C)C)cc13)N(C)S(=O)(=O)CC2 [TCMDC-135804] | 36.82 |
| Cc1cc(NN=Cc2cccc(F)c2)c2cccc(C)c2n1 [TCMDC-142081] | -19.79 |
| O=C(/C=C/c1ccc(C(F)(F)F)cc1)NCCCCCN1CCCN(C(=O)Nc2ccc(Cl)c(C(F)(F)F)c2)CC1 [TCMDC-136105] | -22.56 |
| O=C(NCc1cccc2ccccc12)C1CCCN(C(=O)c2ccc(O)c(-c3ccc(Cl)c(Cl)c3)c2)C1 (stereo not drawn) [TCMDC-140894] | 15.24 |
| CCCCCCc1ncc(-c2cc3cc(O)c(-c4ccccc4)cc3oc2=O)s1 [TCMDC-124096] | -4.644 |
| CC(=O)c1c(CC(=O)O)c2ccccc2n1O [TCMDC-131414] | 58.24 |
| c1ccc2ncc(CNCCCCCCCCNCc3cnc4ccccc4c3)cc2c1 [TCMDC-137744] | 97.27 |
| CC[C@H](C)CNC(=O)c1cncc(-c2ccc(CNCC3CNCCCO3)cc2)c1 (stereo partly shown) [TCMDC-134269] | 2.096 |
| COC(=O)c1cccc(CNCc2cccc(-c3ccc(-c4nc5cc(C(F)(F)F)ccc5[nH]4)cc3)c2)c1.O=C(O)C(F)(F)F [TCMDC-132955] | -38.35 |
| Cc1c(Cl)ccc2sc(N3CCN(C(=O)c4ccc([N+](=O)[O-])o4)CC3)nc12 [TCMDC-125453] | 88.71 |
| COc1ccc2ncc(F)c(CCN3CC[C@H](NCc4cc(C#N)c5c(c4)OCCO5)[C@H](O)C3)c2c1 [TCMDC-136207] | -10.98 |
| COCCCNC(=S)NN=C(C)c1ccccn1 [TCMDC-137907] | 93.04 |
| Cc1cc(N(C)C)nc(Nc2ccc(NC(=O)c3ccc(Br)o3)cc2)n1 [TCMDC-124972] | -1.025 |
| COc1cc(C=C(C2=NC(=O)CS2)c2nc3cccnc3n2C)ccc1O [TCMDC-135917] | -7.7 |
| Cc1cc(C(=O)NCc2ccc(-c3c(C)noc3C)cc2)n(-c2ccccc2)n1 [TCMDC-133780] | 16.41 |
| Cc1[nH]c2ccccc2c1C1CCN(CC2CCC(NC(=O)/C=C/c3ccc(Cl)c(Cl)c3)CC2)CC1 (stereo not shown) [TCMDC-139482] | -16.12 |
